High-throughput results deposited in PubChem BioAssay by National Center for Advancing Translational Sciences (NCATS).
Pf growth 48h = inhibits P. falciparum growth in the first generation, 48 h; P. falciparum luciferase growth in erythrocytes, 48 h; Potency, µM (doses to about 28.7 µM), actives largely listed as inhibitors; 5.9% of 310,000 active; AID 504832; active means well fitted inhibition curve with a large enough effect; inconclusive means small, poorly fitted or top-dose-only effect, or another doubt; inactive means no such curve, though single readings can be large or run the other way
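Compounds are pin-transferred into medium, infected erythrocytes (2% hematocrit, 0.1% parasitemia final) are added, and plates sit one parasite generation at 37 C in 5% CO2. Detection reagent is then added and luminescence measured.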
Pf growth 96h = P. falciparum growth inhibition at 96 hour, primary screen for plastid delayed-death inhibitors | P. falciparum luciferase reporter growth, 96 h | Potency, µM (titrated, usually from 28.7 µM), actives largely listed as inhibitors | 6.9% of 320,000 active; active means well fitted inhibition curve with a large enough effect; inconclusive means small, poorly fitted or top-dose-only effect, or another doubt; inactive means no such curve, though single readings can be large or run the other way
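Compounds incubated with erythrocytes infected by luciferase-expressing P. falciparum (2% hematocrit, 0.05% parasitemia final) for 96 hours, 37 C in 5% CO2. Growth inhibition scored as decreased luciferase luminescence.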
SARS PLP yeast = SARS-CoV PLP inhibition in yeast. S. cerevisiae expressing SARS-CoV PLpro, growth rescue. AID 485353. Potency, µM (series often up to 32.9 µM), hits mostly activators. 0.19% of 330,000 active; further: nearly all actives have a fitted effect of over 55% in size
NS1 function inh = blocks influenza NS1 protein function. Potency, µM (top dose mostly 46.1 µM). 0.4% of 270,000 active; further: actives are rising curves; nearly all actives have a fitted effect of over 50% in size
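A cell-based growth assay was used: compounds that relieve NS1-induced slow growth of budding yeast raise OD600. Assay medium was yeast nitrogen base with ammonium sulphate and -URA supplement, pH 6.0, with 2% galactose.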
Large screens that a line does not name were inactive. This is a sample that favours compounds with a hit; in the whole collection about 10% have one here. Unless noted, the call rests on the fitted dose curve.

CCOC(=O)C1CCN(S(=O)(=O)c2cc3c(cc2C)NC(=O)CO3)CC1	Pf growth 96h inconclusive
CCC(C)Sc1nnc(NS(=O)(=O)Cc2ccccc2)s1 (stereo not drawn)	Pf growth 96h inconclusive, NS1 function inh inconclusive
O=c1cc(CN2CCN(c3ccccc3)CC2)c2cc(O)c(-c3ccccc3)cc2o1	Pf growth 48h 2.6µM, Pf growth 96h 3.3µM
COc1cc(Cn2c(=O)c3c(OC)c(C)cnc3n(C)c2=O)cc(OC)c1	Pf growth 96h inconclusive
CCC(c1nnnn1CCc1ccccc1)N1CCN(C(=O)c2ccco2)CC1 (stereo not drawn)	Pf growth 96h 9.28µM
CC(C)C[C@@H](CN(N=O)[C@@H](Cc1ccccc1)CN(C)N=O)N(CCc1ccccc1)N=O	Pf growth 48h inconclusive, Pf growth 96h inconclusive
CCOc1ccc(CCNC(=O)COC(=O)C2=NNC(=O)CC2)cc1OCC	Pf growth 48h inconclusive, Pf growth 96h inconclusive (no result: NS1 function inh)
COc1ccc(C(CCN2CCCC(C)C2)c2c(OC)cc(OC)c3c(-c4ccccc4)cc(=O)oc23)cc1 (stereo not drawn)	Pf growth 48h 11.7µM, Pf growth 96h 5.86µM
CN(c1ccc(C(=O)N/N=C/c2cccc([N+](=O)[O-])c2)cc1)S(=O)(=O)c1ccccc1	Pf growth 48h 6.6µM, Pf growth 96h inconclusive
CN(C)CCCNc1nc2sc3c(c2c(=O)n1CCc1ccccc1)CCCCC3	Pf growth 48h 6.57µM, Pf growth 96h 4.15µM
Cc1nccn1CC(O)Cn1c2ccccc2c2ccccc21 (stereo not drawn)	Pf growth 48h inconclusive
Cn1c(=O)c2c(nc(Cl)n2CC(=O)NC2(C#N)CCCCC2)n(C)c1=O	none (no result: NS1 function inh)
O=c1[nH]c(C2CCN(S(=O)(=O)c3ccccc3C(F)(F)F)CC2)nc2c1nnn2Cc1ccccc1	Pf growth 48h 5.9µM, Pf growth 96h 2.6µM
CC(C)(C)NCC(O)COc1ccccc1C1CCCC1 (stereo not drawn)	Pf growth 48h 2.62µM, Pf growth 96h 5.22µM (no result: SARS PLP yeast, NS1 function inh)
CC(Oc1coc(CN2CCN(C(=O)c3ccco3)CC2)cc1=O)c1ccccc1 (stereo not drawn)	none (no result: NS1 function inh)
Cc1ccc(Cn2nnc3c(=O)[nH]c(C4CCCN(S(=O)(=O)c5ccccc5)C4)nc32)cc1 (stereo not drawn)	Pf growth 96h inconclusive (no result: Pf growth 48h)
CCCC(c1nnnn1C1CCCCC1)N1CCN(C(=O)c2ccco2)CC1 (stereo not drawn)	Pf growth 48h 3.7µM (no result: SARS PLP yeast)
COc1ccc(C(CCN2CCCC2)c2c(OC)cc(OC)c3c(-c4ccccc4)cc(=O)oc23)cc1 (stereo not drawn)	Pf growth 48h 11.7µM, Pf growth 96h 11.7µM
O=c1[nH]c(C2CCCN(S(=O)(=O)c3ccc(F)cc3)C2)nc2c1nnn2Cc1ccccc1 (stereo not drawn)	Pf growth 48h 13µM
Cc1cccc(C)c1NC(=O)NC1(C(=O)N2CCCC2)CCCCC1	none
COc1cc(C)c(N(C(C)=O)c2ccccc2)c(C)c1	Pf growth 48h 5.86µM, NS1 function inh inconclusive (no result: Pf growth 96h)
O=c1cc(CN2CCN(c3cccc(Cl)c3)CC2)c2cc(O)c(-c3ccccc3)cc2o1	Pf growth 48h 2.1µM, Pf growth 96h inconclusive
CCOc1ccccc1NC(=O)c1cc(CC(C)C)oc1C	Pf growth 48h 10µM
NCCSS(=O)(=O)CCN	none (no result: Pf growth 48h, Pf growth 96h, SARS PLP yeast)
O=C(N/N=C/C1CC=CCC1)c1ccccc1O (stereo not drawn)	none
N#Cc1ccccc1Cn1c(=O)oc2ccccc21	none
Cc1cccc(CN2CCc3c(OCC(=O)N4CCCc5ccccc54)cccc3C2=O)c1	Pf growth 48h 11.7µM, Pf growth 96h inconclusive
COc1cc(-c2nc3ccc(C)cn3c2NCc2ccccc2)ccc1SC1CCCCC1	Pf growth 48h inconclusive, Pf growth 96h 4.7µM (no result: NS1 function inh)
CN1CCN(CC(=O)Nc2ccc(Cl)cc2Cl)CC1	Pf growth 96h 9.28µM
O=C1CNC(c2ccccc2Cl)c2cc(Br)ccc2N1 (stereo not drawn)	Pf growth 96h 4.65µM
COc1cccc(OCc2cc(C(=O)NCC3CCCCC3)no2)c1	Pf growth 96h 11.7µM
CS(=O)(=O)c1ccc([C@@H](O)[C@@H](CF)NC(=O)C(Cl)Cl)cc1	Pf growth 48h 12µM, Pf growth 96h 3.3µM (no result: SARS PLP yeast, NS1 function inh)
COc1cc(C(CCN2CCCCC2)c2c(OC)cc(OC)c3c(C)cc(=O)oc23)cc(OC)c1OC (stereo not drawn)	Pf growth 48h 8.28µM, Pf growth 96h 9.28µM
[N-]=[N+]=NCC/C=C\C1NS(=O)(=O)OCC1O (stereo not drawn)	none
CCCN(CC(=O)Nc1ccccc1OC)C(=O)C1=COCCO1	none (no result: NS1 function inh)
CCN(CC)CCNC(=O)c1ccc(NC(=O)c2cccc(S(=O)(=O)N3c4ccccc4CC3C)c2)cc1 (stereo not drawn)	none
CCCc1nc(NCCCOCC)c2nnn(Cc3ccccc3)c2n1	Pf growth 96h 11.7µM
CC(C)CC(c1nnnn1CCc1ccccc1)N1CCN(C(=O)c2ccco2)CC1 (stereo not drawn)	Pf growth 48h inconclusive, Pf growth 96h inconclusive
Cc1cnc(CN(C)C(=O)c2cc(COc3c(F)cccc3F)on2)[nH]1	Pf growth 48h 4.15µM
CCCC(c1nnnn1Cc1ccco1)N1CCN(C2CCCC2)CC1 (stereo not drawn)	Pf growth 96h 11.7µM, NS1 function inh inconclusive
COc1ccc(C(CCN2CCCC(C)C2)c2c(OC)cc(OC)c3c(C)cc(=O)oc23)cc1 (stereo not drawn)	Pf growth 48h 2.94µM, Pf growth 96h 2.62µM
CC1CC(C)(C)NC(=S)N1CC(=O)NCc1ccc(F)cc1 (stereo not drawn)	none (no result: NS1 function inh)
O=C(CN1CCN(C(=O)c2ccco2)CC1)Nc1ccc(Cl)c(S(=O)(=O)N2CCOCC2)c1	Pf growth 48h 11.7µM (no result: NS1 function inh)
CC(C)OP(=O)(c1ccc(N(C)C)cc1)C(Nc1ccccc1)c1cccnc1 (stereo not drawn)	Pf growth 48h inconclusive
CCN(CC(=O)Nc1c(F)cccc1F)C(=O)CNC(=O)c1cccc(C)c1	none
O=C(COc1ccc(F)cc1)Nc1cc(S(=O)(=O)N2CCCCC2)ccc1N1CCCCC1	Pf growth 48h 3.7µM, Pf growth 96h 7.38µM (no result: NS1 function inh)
O=C(O)CSc1nnc(-c2ccccc2O)n1Cc1ccccc1	none
COc1ccc(C(CCN2CCOCC2)c2c(OC)cc(OC)c3c(-c4ccccc4)cc(=O)oc23)cc1 (stereo not drawn)	none (no result: Pf growth 48h, Pf growth 96h, NS1 function inh)
CS(=O)(=O)c1ccc([C@@H](O)[C@@H](CO)NC(=O)C(Cl)Cl)cc1	Pf growth 48h inconclusive, Pf growth 96h 4.7µM (no result: SARS PLP yeast, NS1 function inh)
COc1ccc(N2CCN(Cc3cc(=O)oc4ccc(C)cc34)CC2)cc1	Pf growth 96h inconclusive (no result: Pf growth 48h)
